Only some compounds are listed: those with a hit (about 19% of all), similar ones and a draw of the others.
TDP1 cell noCPT – qHTS for Inhibitors of human tyrosyl-DNA phosphodiesterase 1 (TDP1): qHTS in cells in absence of CPT; hit rate 15% among 420,000; Potency, µM (highest dose often 46.2 µM), for inactives: at the top dose activity change, negative = growth inhibition, most hits filed as inhibitors; DT40 Tdp1-/- hTDP1 cells, no CPT, ATP luminescence, 48 h; further: potency means the concentration at half of the fitted maximal effect; nearly all actives have a fitted effect of over 55% in size
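Luminescent ATP content (CellTiter-Glo) served as the growth readout. Knockout chicken DT40 cells expressing human TDP1 were exposed to compounds without camptothecin for a minimum 48 hr at 37 °C.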
HT1080-NT tox – kills 2HG-producing HT-1080-NT fibrosarcoma cells | HT-1080-NT fibrosarcoma viability, CellTiter-Glo ATP luminescence, 48 h | hit rate 1.6% among 360,000 | Potency, µM (highest dose often 46.1 µM), without a hit: top-dose activity, negative = less viability, actives largely listed as cytotoxic | AID 686970;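 further: NT is the 2HG producing partner of a matched IDH1 knockdown line; potency means the concentration at half of the fitted maximal effect; 0% = DMSO-treated cells and -100% = media-only wells without cells; nearly all actives have a fitted effect of over 55% in size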
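750 cells/well, RPMI + 5% FBS; 2 h settle, compound pin-transfer, 48 h at 37 degrees C. CellTiter-Glo 10 min RT, luminescence. Normalized to DMSO and media-only wells.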
HT1080 IDH1KD tx – toxicity to HT-1080 IDH1 knockdown cells (counter line); hit rate 2% among 360,000; Potency, µM (series often up to 46.1 µM), for the others: at the top dose activity, negative = toxicity, most hits filed as cytotoxic; HT-1080 IDH1 knockdown viability, ATP luminescence, 48 h;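 further: potency means the concentration at half of the fitted maximal effect; 0% = DMSO wells and -100% = cell-free medium wells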
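Cytotoxicity counter-line: IDH1KD HT-1080, 48 h, CellTiter-Glo. Curves classed by r2, magnitude and activity.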
IL1B secr inh – blocks inflammasome-driven IL-1 beta release | THP-1 LPS/ATP IL-1B secretion, AlphaLISA, 16 h; stronger effect = lower value | activity change, % at 57.5 µM | hit rate 4.7% among 360,000 | AID 743279; in the data active means activity change below about -50%; inconclusive means mostly about -30% to -49%
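Secreted IL-1B measured by AlphaLISA bead assay after 16 h compound exposure of THP-1 cells; compounds (final up to 57.5 uM) added 1 h before LPS (250 ng/mL) and ATP (1.25 mM) stimulation; lower signal means less secretion.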
TDP1 cell CPT – DT40-hTDP1 cell growth loss with CPT | chicken DT40 Tdp1-/-;hTDP1 cells + 20 nM CPT, ATP luminescence, 48 h | hit rate 12% among 420,000 | Potency, µM (highest dose often 46.2 µM), inactives show at the highest dose activity change, negative = growth inhibition, usual class: inhibitors | AID 686979; further: potency means the concentration at half of the fitted maximal effect; nearly all actives have a fitted effect of over 55% in size
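Cell growth measured by CellTiter-Glo luminescence after a minimum 48 h, 37 C compound exposure with 20 nM CPT in Tdp1-knockout DT40 cells stably expressing hTDP1, seeded 400/well; qHTS titration format.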
* hit, by the source's call; ? = inconclusive; / = no result shown; [ ] = another dose, or the depositor's remark. Unless noted, the call rests on the fitted dose curve; in most records, active means well fitted curve in the direction sought with a large enough effect; inconclusive means small, poorly fitted or top-dose-only effect, or another doubt; inactive means no such curve, though single readings can be large; an effect the other way counts as inactive or inconclusive. Unless noted, on the % scale 0 is the no-effect control and ±100 the full control effect.

SMILES	TDP1 cell noCPT	HT1080-NT tox	HT1080 IDH1KD tx	IL1B secr inh	TDP1 cell CPT
CC(C)CCNC(=O)CN(Cc1ccccc1)C(=O)CCC(=O)Nc1ccccn1	-20.0%	13.9%	12.6%	12.5	-8.5%
CNC(=S)N/N=C/c1c(C)nn(-c2ccc(F)cc2)c1Cl	14.6µM*	-22.1%	-18.8%	-1.1	?
CNC[C@H](CC1CCCCC1)NC[C@H](CO)NCCc1cccc(C(F)(F)F)c1	5.8µM*	?	?	-60.1*	7.31µM*
O=C(O)C1C2C=CC(O2)C1C(=O)Nc1ccc(S(=O)(=O)Nc2ccccc2)cc1 (stereo unspecified)	?	2.4%	?	-0.2	14.6µM*
CC(C)C(C)NC(=O)CN1C(=O)NC(c2ccccc2)(c2ccccc2)C1=O (stereo unspecified)	0.4%	-0.4%	-0.2%	-66.8*	8.2%
Cc1cc(C)c2c(CC(=O)N3CCCC3)coc2c1	-22.0%	-3.3%	-1.3%	-11.7	3.8%
Cc1ccc2cccc(OCc3cccc([N+](=O)[O-])c3)c2n1	-9.0%	0.1%	-0.1%	-50.8*	9.6%
COCCCNC(=S)NC1CC2CCCC(C1)N2Cc1cccs1 (stereo unspecified)	-20.7%	-2.7%	-6.1%	10.2	-8.1%
CCN(CC)C(=O)C1=C(C)N(Cc2ccccc2)C(=O)C(CC(=O)NCc2ccco2)C1 (stereo unspecified)	-1.4%	2.3%	9.8%	-7.0	8.1%
OCC1=CC[N+]2(Cc3ccccc3)CCC(O)[C@@H]12 (stereo partly specified)	-6.4%[9.04 µM]	/	/	/	6.7%[9.04 µM]
CCc1ccc2[nH]c(=O)c(C(c3nnnn3CCOC)N3CCN(c4ccccc4)CC3)cc2c1 (stereo unspecified)	18.4µM*	-3.0%	-5.9%	?	?
CCCCOC(=O)Nc1ccc(C(C)C)cc1	-19.9%	17.3%	11.8%	-59.9*	4.4%
CCc1nc2ccc(C(=O)N3CCN(c4ccccc4)CC3)cn2c1N(CCC(C)C)CCN(C)C	?	?	?	-23.8	?
CC(C)Nc1nc(Cl)nc(N(C#N)CN2C(=O)c3ccccc3C2=O)n1	-25.5%	?	18.4µM*	-98.6*	3.1%
Cc1cc(Br)ccc1NC(=O)C1C2CCC(O2)C1C(=O)O (stereo unspecified)	-23.2%	16.1%	3.4%	43.3	3.1%
CC1=C(C(=O)N(C)C)CC(CC(=O)NCCCCc2ccccc2)C(=O)N1Cc1ccc(C(C)(C)C)cc1 (stereo unspecified)	13µM*	-22.1%	-25.5%	-21.7	16.4µM*
COc1ccc2c(c1)-c1nc(-n3ncc(C(=O)N(C)CC4CCCN(C)C4)c3C3CC3)ncc1CC2 (stereo unspecified)	-11.5%	/	/	/	16.0%
CCC(C)NC(=O)CCc1nnc2ccc(N3CCC(C)CC3)nn12 (stereo unspecified)	1.2%	17.3%	11.8%	-8.3	-4.9%
CC(C)c1ccc(NC(=O)C2Cc3ccccc3N2C(=O)c2ccccc2)cc1 (stereo unspecified)	5.8µM*	/	/	/	18.4µM*
CCOC(=O)c1cc(-c2ccccc2)n(CCC(=O)N2CCN(c3ccccn3)CC2)c1C	20.6µM*	-4.6%	-9.6%	-8.8	14.6µM*
COc1ccc(/C=C2\N=C3CCCCCN3C2=O)cc1OC	-1.5%	-0.9%	-12.1%	27.4	-10.4%
Cc1ccc(NC(=O)c2ncn(CC(=O)N[C@H](C)c3cccc4ccccc34)n2)cc1C	?	-9.8%	-24.1%	10.6	?
O=C(Nc1ccccc1Oc1ccccc1)c1cccc([N+](=O)[O-])c1	?	-0.8%	-1.4%	0.0	-17.9%
CCC(=O)Nc1nnc(SCc2ccccc2F)s1	-6.8%	17.9%	-1.7%	3.9	17.7%
COc1cc(/C=N/NC(=S)NC2CC3CC2C2C=CCC32)ccc1O (stereo unspecified)	14.6µM*	18.4µM*	?	-14.1	?
SMILES	TDP1 cell noCPT	HT1080-NT tox	HT1080 IDH1KD tx	IL1B secr inh	TDP1 cell CPT
CCc1c(C)nc2cc(-c3cccc(Br)c3)[nH]n2c1=O	1.46µM*	1.9%	-3.7%	27.8	4.61µM*
CNc1ccc(/C=C2\CSc3ccccc3C2=O)cc1[N+](=O)[O-]	?	?	?	16.8	?
C=CCn1c(O)c(C2=c3ccccc3=NC2=O)sc1=Nc1ccc(O)cc1	?	-4.0%	?	-50.5*	23.1µM*
COc1cc(/C=C2\SC(=O)N(CCNC(=O)c3cnc(C)cn3)C2=O)cc(OC)c1OC	18.4µM*	10.7%	10.2%	-6.2	?
CCC1=C(OC(=O)N(CC)CC)N2C(=O)OC(=NCCc3c[nH]c4ccccc34)[C@]2(Cc2ccccc2)[C@H]2C1=CC[C@H]1C(=O)N(CC(=O)OC)C(=O)[C@H]12	?	-8.3%	-5.6%	?	?
O=C(CN1c2ccccc2Sc2ccccc21)N/N=C/c1ccc([N+](=O)[O-])cc1	20.6µM*	-14.2%	-1.1%	-9.0	?
CCC(C)(C)n1nnnc1C(c1cc2cc(OC)ccc2[nH]c1=O)N1CCc2ccccc21 (stereo unspecified)	-21.8%	0.7%	-13.5%	-1.4	?
CCOC(=O)N1CCC(N2CCCC(C(=O)c3ccc4cc(OC)ccc4c3)C2)CC1 (stereo unspecified)	14.6µM*	?	?	-161.7*	23.1µM*
CCOc1ccc(N(CC)S(=O)(=O)c2cc(Br)cc3c2N(C(C)=O)C(C)C3)cc1 (stereo unspecified)	7.31µM*	/	/	/	20.6µM*
COc1ccccc1CNc1ccc(-c2nc(C)no2)cc1[N+](=O)[O-]	7.31µM*	/	/	/	7.31µM*
c1ccc(C2Nc3ccccc3C3OCCCC23)cc1 (stereo unspecified)	?	?	?	0.2	?
COc1ccc(CNc2ncnc3nc[nH]c23)cc1OC	-10.7%	/	/	/	?
CCOc1ccccc1N(CC(=O)NC1CCCCC1)C(=O)c1nsc(Cl)c1Cl	25.9µM*	-3.1%	-1.5%	-10.7	-23.6%
O=C(/C=C/c1ccc(Cl)cc1)NC(=S)Nc1ccc(NC(=O)c2ccco2)cc1	8.2µM*	?	?	-6.3	?
Cc1cc(C)cc(OCC(=O)N2CCN(c3ncccn3)CC2)c1	-6.7%	-1.0%	-4.3%	16.9	-19.3%
Cc1ccc(C)c(S(=O)(=O)NCc2cccnc2)c1	3.8%	5.5%	?	0.0	-3.6%
CSC(=NC#N)N1CCN(c2ccc([N+](=O)[O-])cc2)CC1	?	-11.0%	-1.0%	16.3	?
Cc1ccc(N/N=C2\CS(=O)(=O)N(C)c3ccsc32)cc1	?	-8.2%	-21.0%	-8.6	?

Screening data: PubChem BioAssay, National Center for Advancing Translational Sciences (NCATS)
